Source: PubChem
aSyn rescue – rescues yeast growth from alpha-synuclein toxicity; Yeast expressing alpha-synuclein, growth rescue, BacTiter-Glo, 24 h; Potency, µM (titrated, usually from 46.1 µM), inactives show top-dose growth rescue (activation), most hits filed as activators; 370,000 compounds, 0.14% hits; AID 652106; also: potency is read from the fitted curve at half-maximal effect; % of control where 0% means no effect; nearly all actives have a fitted effect of over 65% in size
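Readout is rescue of growth in alpha-synuclein-expressing yeast, so inhibitors of toxicity appear as activators. Growth after 24 hr at 30 deg C in galactose medium is quantified by luminescence.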
Akt phos inh – blocks phosphorylation of Akt; Neuro2A IGF-stimulated pAkt S473 HTRF, 20 min; stronger effect = lower value; 360,000 compounds, 0.32% hits; activity change, % for hits at 50 µM; in the data active = activity change below about -80%; inconclusive = mostly about -51% to -80%; also: % is scaled to controls: 0 for no effect and ±100 for the full control effect
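Neuro2A cells (4,500/well, DMEM with 0.5% FBS) were treated with compound at a single 50 µM final concentration, stimulated with 6 nM IGF for 20 min at 37 °C, and lysed. Phospho-Akt Ser473 was read by HTRF as 665/615 ratio ×10^4.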
Mito fusion act – mitochondrial division inhibition or fusion activation; Potency, µM (top dose mostly 46.1 µM), for the others: at the top dose growth rescue (activation), actives largely listed as activators; S. cerevisiae fusion-defective mutant growth rescue, CellTiterGlo 48 h; 320,000 compounds, 0.23% hits; AID 485298; also: potency is read from the fitted curve at half-maximal effect; % of control where 0% means no effect; nearly all actives have a fitted effect of over 45% in size
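Compounds are tested for their ability to restore growth of mitochondrial fusion-defective yeast strains at non-permissive 37C in YPEG medium over 48 hours. Viability is quantified by luciferase luminescence.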
TDP43 rescue – rescues yeast growth from TDP-43 toxicity; TDP-43 expressing yeast growth rescue, BacTiter-Glo, 24 h; Potency, µM (top dose mostly 46.1 µM), for the others: top-dose growth rescue (activation), usual class: activators; 410,000 compounds, 1.8% hits; also: potency is read from the fitted curve at half-maximal effect; % of control where 0% means no effect; nearly all actives have a fitted effect of over 50% in size
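Luminescence from BacTiter-Glo reports growth of TDP-43-expressing yeast after 24 hr at 30 deg C with compound. Cells were raffinose-pregrown to mid-log, then seeded in galactose medium at OD600=0.02.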
Apoferritin bind – binds horse apoferritin like a general anesthetic; apoferritin/1-aminoanthracene competitive binding, fluorescence; Potency, µM (titrated, usually from 77.5 µM), inactives show top-dose activity change, negative = displacement, actives largely listed as inhibitors; 350,000 compounds, 0.074% hits; also: potency is read from the fitted curve at half-maximal effect; % is scaled to controls: 0 for no effect and ±100 for the full control effect; nearly all actives have a fitted effect of over 20% in size
Target sequence (P02791 2-175 limits assumed): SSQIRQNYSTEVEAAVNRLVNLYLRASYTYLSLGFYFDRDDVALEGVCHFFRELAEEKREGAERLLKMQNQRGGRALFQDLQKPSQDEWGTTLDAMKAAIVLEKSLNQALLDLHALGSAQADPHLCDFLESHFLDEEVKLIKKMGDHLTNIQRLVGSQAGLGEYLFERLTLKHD
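10 uM apoferritin + 50% sat. 1-AMA, PBS; cpd 10 min RT; Ex380/Em535 endpoint; normalized to free probe vs complex; 4-param Hill fit; propofol titration as pos. ctrl.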
CCT chaperon mod – modulators of cytosolic chaperonin (CCT/TRiC) activity | 360,000 compounds, 0.3% hits | AID 651819 | purified chaperonin ATPase assay, HTRF ADP detection, 30 min | activity change, % (concentration not given with the values), hits read low; in the data active = activity change below about -30%; also: % is scaled to controls: 0 for no effect and ±100 for the full control effect
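TRiC (40 or 20 nM final, by batch activity) in 30 mM Tris pH 7.4, 100 mM KCl, 5 mM MgCl2, 1 mM DTT was treated with compound at 76 uM single dose, then 10 uM ATP, 30 min at 37 °C. ADP was read by HTRF Transcreener.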
* hit, by the source's call; i = inactive; ? = inconclusive; / = not tested or not shown; [ ] = another dose, or the depositor's remark. Most compounds without a hit are left out; they make up all but 2.5% or so of the library. Unless noted, calls follow the shape of the dose curve; as a rule, active = well fitted curve in the direction sought with a large enough effect; inconclusive = small, poorly fitted or top-dose-only effect, or another doubt; inactive = no such curve, though single readings can be large; an effect the other way counts as inactive or inconclusive.

SMILES	aSyn rescue	Akt phos inh	Mito fusion act	TDP43 rescue	Apoferritin bind	CCT chaperon mod
COC(=O)c1c(-c2ccc(OC)cc2)sc2ccc(-c3ccc4c(c3)OCO4)cc12	-1%	i	/	23%	/	-73*
O=C(c1cc(-c2ccc(O)cc2)on1)N1CCN(c2ccccc2)CC1	10%	i	24%	10µM*	7%	-1
COc1ccc(C(C)=O)cc1COC(=O)c1c(C)noc1C	10%	i	5%	16µM*	-13%	0
Cc1cccc(CCN=c2c([N+](=O)[O-])nn(-c3ccccc3)n2O)c1	1%	i	7%	16µM*	?	-3
COc1ccc(O)c(C(=O)c2cnn(-c3ccccc3)c2)c1	-8%	i	-17%	7%	-16%	0
O=C1c2ccccc2NC(c2ccc(-c3ccc(Br)cc3)o2)N1O (stereo not drawn)	22µM*	i	3%	-39%	?	-2
Cc1ccc(CC(=O)Nc2cccc(C)n2)cc1	-2%	i	-6%	1%	-16%	-2
O=S(=O)(c1ccc(F)cc1)N1CCN(c2nc(-c3cccs3)nc3cc(Cl)ccc23)CC1	2%	/	/	/	/	/
Clc1cccc(-n2ncc3c(NC4CCCCC4)ncnc32)c1	/	/	/	16µM*	-1%	/
CC(=O)Nc1ccc2c(c1Br)Cc1ccccc1-2	-9%	i	/	18µM*	/	-15
O=C(COc1ccc2ccccc2c1)NCCn1ccc2ccccc21	?	i	?	22µM*	0%	-2
C[C@@H](c1ccccc1)N1C(=O)[C@H]2[C@H]3[C@H](O)[C@H](O)C/C(=N/NC(=O)OCc4ccccc4)[C@@H]3CC[C@@H]2C1=O	/	/	/	/	-11%[15.3 µM]	/
CC(C)C1C(=O)NC(=S)N1S(=O)(=O)c1ccc(C(C)(C)C)cc1 (stereo not drawn)	0%	i	12%	8%	?	1
COc1cc(-c2nnn(CC(=O)Nc3ccc(OC(F)(F)F)cc3)n2)cc(OC)c1OC	/	/	/	0%	-12%	/
N/C(Cc1ccc(Cl)cc1)=N\OC(=O)c1ccc2ccccc2c1	-58%	i	-24%	6.3µM*	?	-4
O=C(c1ccc(Nc2nccc(-c3cc4ccccc4s3)n2)cc1)N1CCC(N2CCCC2)CC1	/	/	/	/	-23%	/
O=C(Nc1cccc(Cl)c1)OCc1cnc(Cl)s1	-5%	i	0%	?	10µM*	-3
C=CCNc1nc(NC2CCN(C)CC2)c2cc(OC)c(OC)cc2n1	0%	/	/	/	/	/
CCC1CCCCN1S(=O)(=O)c1ccc(NC(=O)c2snnc2C)cc1 (stereo not drawn)	-1%	i	11%	?	?	-3
CC(C)(C)NC(=O)C(c1ccc(C#N)cc1)n1c(=O)c(-c2cc3ccccc3[nH]2)nc2ccccc21 (stereo not drawn)	13µM*	i	/	26%	/	/
Cc1cccc(OCC(=O)Nc2ccc(O)c(-c3nc4ccccc4o3)c2)c1	-3%	/	/	/	/	/
CCc1nnc(SCc2nc(-c3ccccc3)oc2C)c2cc3sccc3n12	/	/	/	15%	-10%	/
C[C@H](NC(=O)CNC(=O)[C@@H](NC(=O)[C@H](Cc1ccccc1)NC(=O)CNC(=O)CNC(=O)[C@@H](N)Cc1ccccc1)[C@@H](C)O)C(=O)N[C@@H](CCCN=C(N)N)C(=O)N[C@@H](CCCCN)C(=O)N[C@@H](CO)C(=O)N[C@@H](C)C(=O)N[C@@H](CCCN=C(N)N)C(=O)N[C@@H](CCCCN)C(N)=O	/	/	/	/	4%	/
O=C(CCc1ccccc1)NNC(=S)NC(=O)c1ccc(Cl)cc1	13µM*	i	4%	14µM*	-14%	-2
C=C1C=C(C)n2ncc(C(=O)Nc3cccc(C(=O)Nc4cccc(C(F)(F)F)c4)c3)c2N1	-1%	/	/	/	/	/
SMILES	aSyn rescue	Akt phos inh	Mito fusion act	TDP43 rescue	Apoferritin bind	CCT chaperon mod
CCOC(=O)N1CCN(c2nc(SC)nc3sc4c(c23)CC(C)(C)OC4)CC1	11%	-86%*	5%	5%	-4%	-3
Ic1ccc(Nc2nc(NCCN3CCOCC3)nc(N3CCCC3)n2)cc1	-8%	/	/	/	/	/
CSc1ccccc1NC(=O)c1cc(C(C)C)on1	1%	i	1%	11µM*	?	0
O=C(Nc1ccc(Cl)cc1)c1cc2c(cc1O)[nH]c1ccccc12	-13%	i	-45%	4µM*	4%	-4
COC(=O)c1ccccc1NC(=O)CCC(=O)N1CCSc2ccccc21	3%	i	-30%	0%	?	0
COC(=O)C1=C(C)N(Cc2ccccc2)C(=O)N[C@H]1c1ccccc1	1%	i	23%	29%	?	2
CCOc1ccc(NC(=O)CN(c2cccc(C(F)(F)F)c2)S(C)(=O)=O)cc1	4%	i	-11%	13µM*	-15%	-1
Cc1cccc(NC(=O)CSc2nc3ccccc3nc2N2CCOCC2)c1C	/	/	/	18%	0%	/
O=C(COc1ccccc1C(=O)Nc1ccccc1)Nc1ccccc1-c1ccccc1	-5%	/	/	/	/	/
O=C(c1ccc(N2CCN(C(=O)c3cccc(F)c3)CC2)cc1)c1cccc(F)c1	2%	i	1%	?	?	2
CCOc1ccc(NC(=O)CSc2oc(-c3ccc(C)cc3)nc2S(=O)(=O)c2ccc(C)cc2)cc1	/	/	/	-23%	-27%	/
Cc1ccc(CSC2=Nc3ccccc3C3=NC(CCC(=O)NCCc4ccccc4)C(=O)N23)cc1 (stereo not drawn)	/	/	/	32µM*	?	/
Nc1nc(NCc2ccc(Cl)cc2)c2[nH]cnc2n1	11%	/	/	/	/	/
Cc1nc2cc(NS(=O)(=O)c3c(C)c(C)cc(C)c3C)ccc2s1	?	i	35µM*	?	5%	-2
Clc1ccc(-c2nnc(CSc3nnc(-c4cccs4)n3Cc3ccccc3)o2)cc1	?	i	?	18µM*	-11%	-2
CC(C)(C)c1nnc(N/N=C/c2ccccc2O)n(N)c1=O	18µM*	i	-4%	13%	-3%	2
Cc1cnc(C(=O)OC(C(=O)Nc2cc(C(F)(F)F)ccc2Cl)c2ccccc2)cn1 (stereo not drawn)	2%	i	-8%	18µM*	?	0
CCn1nccc1C(=O)Nc1cc(Cl)cc(Cl)c1	2%	i	-1%	20µM*	-3%	-3
CCN(CC)CC(C)CNC(=O)c1cc(-c2ccc(Br)s2)nc2ccccc12 (stereo not drawn)	/	/	/	2%	-5%	/
Cc1ccc(C2CC2c2n[nH]c(=S)n2-c2cccc(Cl)c2)cc1 (stereo not drawn)	9%	i	5%	35µM*	-10%	-1
O=S(=O)(NCc1ccccc1)c1ccc(Br)s1	10%	i	11%	11µM*	?	0
COC(=O)Cn1c(=O)c2c(nc3n2CCCN3Cc2ccccc2)n(C)c1=O	-6%	i	6.3µM*	-14%	3%	0
COc1cc(OC)c(C#N)c(S(=O)(=O)Cc2ccccc2)c1	0%	i	3%	-7%	-17%	-3
CCOc1ccc(S(=O)(=O)NCc2ccc3c(c2)CCN3C(=O)c2ccc(C)cc2)cc1	/	/	/	11%	-9%	/
O=C(CCc1ccccc1)Nc1cc(Cl)ccc1O	-2%	i	6%	?	5.6µM*	2
CCOC(=O)c1cc(-c2ccccc2)n(CCC(=O)Nc2ccc(C(F)(F)F)cc2)c1C	/	/	/	-18%	56%	/
